Measurements as given in PubChem BioAssay (NCATS).
Records with an inconclusive call do not appear. Unless noted, calls come from the whole dose curve; as a rule, active = well fitted curve in either direction with a large enough effect (not every such curve was filed as active); inconclusive = small, poorly fitted or top-dose-only effect, or another doubt; inactive = flat fitted curve, though single readings scatter.

What was measured:
[1] = AP1 Signaling Pathway (AID 357); conditions: ME-180 AP-1-bla reporter, EGF-induced, beta-lactamase ratio, 5 h; at 17.2 µM (top of the series) unless noted;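 note: ME-180 reporter cells stimulated with EGF at its EC50 level; % is set by controls: 0 for no effect and ±100 for the full control effect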
Procedure, shortened: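 AP-1-bla ME-180 cells, Opti-MEM + 0.5% dialyzed FBS, plated overnight 37 °C. Cpd titration + EC50 EGF, 5 h 37 °C. CCF4 2.5 h RT; ex 405, em 460/530 ratio → %activity, AC50.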

[2] = NFAT Signaling Pathway (AID 444); conditions: Jurkat NFAT-bla M1, carbachol, beta-lactamase ratio, 5 h; at 17.2 µM (top of the series) unless noted;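 note: carbachol stimulus at about its EC50 of 1 µM final; % is set by controls: 0 for no effect and ±100 for the full control effect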
Procedure, shortened: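 Jurkat cells carrying an NFAT-driven β-lactamase reporter and co-transfected muscarinic M1 receptor were treated with compound plus carbachol (1 uM final, an EC50 level) for 5 h at 37 °C. CCF4 loading followed for 1 h at RT; 460/530 nm ratio gave %activity.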

[3] = Stat Signaling Pathway (AID 446); conditions: ME-180 (cervical carcinoma) SIE beta-lactamase reporter, IL-6 stimulated, 5 h; at 17.2 µM (top of the series) unless noted;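 note: ME-180 cervical cancer cells given 40 pM IL-6 alongside compound; SIE-controlled beta-lactamase reporter measured as 460/530 nm FRET emission ratio; % is set by controls: 0 for no effect and ±100 for the full control effect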
Procedure, shortened: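 IL-6/STAT signaling read in ME-180 cells via an SIE beta-lactamase reporter. Stimulus was 40 pM IL-6 (its AC50) for 5 hrs, so both activation and inhibition register.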

[4] = target: Glucocorticoid receptor (Homo sapiens) (UniProt P04150); test: GR-GFP Redistribution (AID 450;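 active = compounds whose dose series gives a full or clear partial fitted curve of increased nuclear translocation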; note: potency is the fitted concentration of half-maximal effect)
Sequence of Glucocorticoid receptor (Homo sapiens) (P04150 whole entry, looked up): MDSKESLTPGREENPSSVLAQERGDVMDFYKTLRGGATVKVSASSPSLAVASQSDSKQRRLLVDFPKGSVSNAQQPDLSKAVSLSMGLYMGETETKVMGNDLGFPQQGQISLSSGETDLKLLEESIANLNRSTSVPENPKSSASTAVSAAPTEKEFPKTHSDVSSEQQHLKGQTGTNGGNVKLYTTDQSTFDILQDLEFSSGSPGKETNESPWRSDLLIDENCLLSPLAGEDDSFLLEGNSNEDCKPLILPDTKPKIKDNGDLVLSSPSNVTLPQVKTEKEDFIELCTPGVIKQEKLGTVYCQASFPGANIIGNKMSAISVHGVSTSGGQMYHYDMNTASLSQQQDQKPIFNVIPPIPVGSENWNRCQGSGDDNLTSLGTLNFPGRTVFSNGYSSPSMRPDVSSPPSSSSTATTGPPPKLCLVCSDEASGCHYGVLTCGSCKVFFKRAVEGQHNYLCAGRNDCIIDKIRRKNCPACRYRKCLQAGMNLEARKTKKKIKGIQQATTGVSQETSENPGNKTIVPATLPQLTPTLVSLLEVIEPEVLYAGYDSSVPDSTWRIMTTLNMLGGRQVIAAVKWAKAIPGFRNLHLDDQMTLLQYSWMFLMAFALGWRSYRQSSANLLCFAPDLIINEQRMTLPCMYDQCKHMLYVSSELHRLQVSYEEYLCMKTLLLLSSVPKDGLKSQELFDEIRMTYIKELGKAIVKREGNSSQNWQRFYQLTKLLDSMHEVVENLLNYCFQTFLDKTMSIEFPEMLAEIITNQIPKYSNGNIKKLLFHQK

CC1(C)Cc2c(sc3[nH]c(=S)n(Cc4ccco4)c(=O)c23)CO1
inactive: activity change, negative = inhibition [1] -2.74% | activity change, negative = inhibition [2] -5.17% | activity, negative = inhibition [3] -8.92% | Potency [4] > 20.6 µM

CCCCOc1ccc(CN(C)c2ncnc(N)n2)cc1
inactive: activity change, negative = inhibition [1] -9.35% | activity change, negative = inhibition [2] -11.6% | activity, negative = inhibition [3] 8.02% | Potency [4] > 20.6 µM

Cc1cc(N2CCN(C3CCCC3)CC2)n2c(nc3ccccc32)c1C#N
inactive: activity change, negative = inhibition [1] 17.3% | activity change, negative = inhibition [2] 19.5% | activity, negative = inhibition [3] 28.2% | Potency [4] > 20.6 µM

CCOc1nc(SCCOc2ccccc2)nc(N(C)C)n1
inactive: activity change, negative = inhibition [1] -22.1% | activity change, negative = inhibition [2] 28% | activity, negative = inhibition [3] 8.95% | Potency [4] > 20.6 µM

Cc1c(/C(O)=C2/C(=O)C(=O)N(CCN3CCOCC3)C2c2cccnc2)cnn1-c1ccccc1 (stereo not given)
inactive: activity change, negative = inhibition [1] -11.6% | activity change, negative = inhibition [2] -1.03% | activity, negative = inhibition [3] -0.626% | Potency [4] > 20.6 µM

Cc1ccc(C2/C(=C(\O)c3ccc4c(c3)OCCO4)C(=O)C(=O)N2CCCN(C)C)o1 (stereo not given)
inactive: activity change, negative = inhibition [1] 1.54% | activity change, negative = inhibition [2] -21.4% | activity, negative = inhibition [3] -1.3% | Potency [4] > 20.6 µM

Cc1nnc2n(Cc3ccccc3)c(=O)c3c4c(sc3n12)COC(C(C)C)C4 (stereo not given)
inactive: activity change, negative = inhibition [1] 10.6% | activity change, negative = inhibition [2] -9.5% | activity, negative = inhibition [3] 5.19% | Potency [4] > 20.6 µM

Cn1cc(C(=O)NCN2CCCCC2)c2ccccc21
inactive: activity change, negative = inhibition [1] -2.91% | activity change, negative = inhibition [2] -0.662% | activity, negative = inhibition [3] 3.15% | Potency [4] > 20.6 µM

O=C(NCc1ccco1)c1cnn2c1NC(c1ccccc1)CC2C(F)(F)F (stereo not given)
inactive: activity change, negative = inhibition [1] -8.13% | activity change, negative = inhibition [2] -2.99% | activity, negative = inhibition [3] -6.74% | Potency [4] > 20.6 µM

CN1C(=O)CC(N2CCN(c3ccc(Cl)c(Cl)c3)CC2)C1=O (stereo not given)
inactive: activity change, negative = inhibition [1] 17.6% | activity change, negative = inhibition [2] 16.8% | activity, negative = inhibition [3] 0.709% | Potency [4] > 20.6 µM

CCOC(=O)c1c(C)n(C)c2ccc(OC)c(NC(=O)CN3CCSCC3)c12
inactive: activity change, negative = inhibition [1] -2.27% | activity change, negative = inhibition [2] -0.789% | activity, negative = inhibition [3] -8.37% | Potency [4] > 20.6 µM

Cc1ccc2[nH]c3c(c2c1)CCCC3C(N)=O (stereo not given)
inactive: activity change, negative = inhibition [1] -5.19% | activity change, negative = inhibition [2] -1.59% | activity, negative = inhibition [3] 8.83% | Potency [4] > 20.6 µM

Cc1c(-c2cccs2)[n+](=O)c2c(n1[O-])CCCC2
inactive: activity change, negative = inhibition [1] 14.7% | activity change, negative = inhibition [2] -0.25% | activity, negative = inhibition [3] 6.22% | Potency [4] > 20.6 µM

O=C(CC1SC2=NCCN2C1=O)Nc1ccccc1 (stereo not given)
inactive: activity change, negative = inhibition [1] 4.21% | activity change, negative = inhibition [2] 19% | activity, negative = inhibition [3] -5.25% | Potency [4] > 20.6 µM

C1CNCCNCCNCCN1
inactive: activity change, negative = inhibition [1] -9.33% | activity change, negative = inhibition [2] 6.5% | activity, negative = inhibition [3] -0.788% | Potency [4] > 20.6 µM

COC(=O)C1=C(C)N=C2SC(C)C(=O)N2C1c1cccs1 (stereo not given)
inactive: activity change, negative = inhibition [1] -11.1% | activity change, negative = inhibition [2] -9.72% | activity, negative = inhibition [3] -9.23% | Potency [4] > 20.6 µM

CN1CCN(Cc2c(O)ccc3c(-c4ccccc4)cc(=O)oc23)CC1
inactive: activity change, negative = inhibition [1] -11.8% | activity change, negative = inhibition [2] -9.28% | activity, negative = inhibition [3] -7.33% | Potency [4] > 20.6 µM

COC(=O)c1ccc(C2/C(=C(/O)c3ccc(OC)cc3)C(=O)C(=O)N2c2cc(C)on2)cc1 (stereo not given)
inactive: activity change, negative = inhibition [1] -14% | activity change, negative = inhibition [2] -13.5% | activity, negative = inhibition [3] -20.1% | Potency [4] > 20.6 µM

CCOc1ccccc1C(=O)NCCCCCC(=O)O
inactive: activity change, negative = inhibition [1] -1.91% | activity change, negative = inhibition [2] 2.57% | activity, negative = inhibition [3] 6.07% | Potency [4] > 20.6 µM

Cc1cc(C)n(C(=O)CNC(=O)C2COc3ccccc3O2)n1 (stereo not given)
inactive: activity change, negative = inhibition [1] 15.9% | activity change, negative = inhibition [2] -7.83% | activity, negative = inhibition [3] 24.9% | Potency [4] > 20.6 µM

COc1ccc(OC)c(C2=Nn3c(nnc3C3CCCCC3)SC2)c1
inactive: activity change, negative = inhibition [1] -18.2% | activity change, negative = inhibition [2] -5.08% | activity, negative = inhibition [3] -1.6% | Potency [4] > 20.6 µM

C=CCn1c(-c2ccc(OC)c(OC)c2)n[nH]c1=S
inactive: activity change, negative = inhibition [1] 1.93% | activity change, negative = inhibition [2] 9.3% | activity, negative = inhibition [3] -10.7% | Potency [4] > 20.6 µM

O=c1[nH]c2sc3c(c2c(=O)n1Cc1ccccc1)CCC3
inactive: activity change, negative = inhibition [1] -27.5% | activity change, negative = inhibition [2] 16.2% | activity, negative = inhibition [3] -5.31% | Potency [4] > 20.6 µM

COc1ccc(OC)c(NC(=O)CSc2nnc(-c3ccco3)n2-c2ccc(C(=O)O)cc2)c1
inactive: activity change, negative = inhibition [1] -4.17% | activity change, negative = inhibition [2] 15.9% | activity, negative = inhibition [3] -4.38% | Potency [4] > 20.6 µM

CC1(C(=O)CSc2nc3ccccc3s2)CCC(=O)O1 (stereo not given)
inactive: activity change, negative = inhibition [1] -6.34% | activity change, negative = inhibition [2] 1.72% | activity, negative = inhibition [3] 4.74% | Potency [4] > 20.6 µM
